Many of the other results were omitted from the sample, so hits are more common in it than they were.
PglD DTNB – blocks C. jejuni PglD acetyltransferase activity. hit rate 0.098% among 360,000. AID 602405. inhibition, % at 12.5 µM. purified PglD enzyme, DTNB colorimetric CoA detection; in the data active = inhibition above about 16%, passing the limit was not always enough
ALR H2O2 inh – human ALR oxidase inhibition via reduced H2O2; purified ALR, DTT oxidation, H2O2 HRP-luminol luminescence; inhibition, % (no concentration beside the values); hit rate 3.8% among 290,000; AID 485317;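 active = mean replicate inhibition above about 79%, with every replicate also reaching it, limit read from the data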
NRP1-CendR mod – alters CendR peptide binding to human NRP-1; FAM-RPARPAR peptide binding to NRP-1, fluorescence polarization; inhibition, % at 25 µM; hit rate 0.85% among 360,000;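 active = inhibition or corrected inhibition above about 18%, plus a signal ratio from 0.5 to 1.5, limit read from the data, passing the limit was not always enough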
ERp5 inh – inhibitors of human ERp5. Q15084. ERp5 insulin aggregation, absorbance 650 nm, 90 min. inhibition, % at 9.99 µM. hit rate 0.05% among 350,000;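 active = mean replicate inhibition above about 25%, with every replicate also reaching it, limit read from the data, passing the limit was not always enough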
ARNT TACC3 PPI – disruptors of human ARNT/TACC3 interaction; inhibition, % at 9.99 µM; Q9Y6A5; AlphaScreen His-ARNT PAS-B/GST-TACC3 binding, luminescence; TACC3 fragment carries E629A point mutation; AID 623870; hit rate 0.66% among 390,000;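 active = mean inhibition of replicates at least 50% and at least half of replicates each reaching 50%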;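 note: 0% = complete ARNT plus TACC3 wells and 100% = ARNT alone without TACC3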
PDI turbidity – PDI (human) enzyme inhibition; PDI insulin aggregation turbidity, A650, 90 min; P07237; inhibition, % at 10 µM; hit rate 0.052% among 350,000;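 active = mean inhibition across replicates of 30% or more, whatever share of single replicates reach that level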
Target sequence (P07237 whole entry, looked up): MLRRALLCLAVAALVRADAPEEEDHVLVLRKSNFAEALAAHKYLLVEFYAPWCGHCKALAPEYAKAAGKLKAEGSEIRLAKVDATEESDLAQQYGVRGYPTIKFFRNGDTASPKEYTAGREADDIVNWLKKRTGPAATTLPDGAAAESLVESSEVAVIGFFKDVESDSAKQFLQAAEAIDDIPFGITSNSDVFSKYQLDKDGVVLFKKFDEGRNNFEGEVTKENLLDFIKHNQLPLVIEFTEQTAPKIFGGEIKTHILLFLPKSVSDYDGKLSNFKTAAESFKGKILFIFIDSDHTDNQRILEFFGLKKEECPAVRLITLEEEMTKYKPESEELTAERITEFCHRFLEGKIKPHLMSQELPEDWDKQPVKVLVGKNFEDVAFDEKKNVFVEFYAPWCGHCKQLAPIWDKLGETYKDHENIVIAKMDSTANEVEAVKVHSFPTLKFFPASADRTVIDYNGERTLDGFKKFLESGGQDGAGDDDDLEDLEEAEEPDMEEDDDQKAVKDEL
Numbers without * were called inactive; ? = inconclusive; . = no result given.

SMILES	PglD DTNB	ALR H2O2 inh	NRP1-CendR mod	ERp5 inh	ARNT TACC3 PPI	PDI turbidity
O=C(Nc1ccc(Cl)cc1)N1C[C@H]2[C@@H](c3ccccc31)[C@H](CO)N2C(=O)c1ccccn1	0.1	.	.	2.1	9.7	.
C[C@H]1CN([C@@H](C)CO)C(=O)c2cccc(NS(=O)(=O)c3ccccc3)c2O[C@@H]1CN(C)S(=O)(=O)c1cccs1	.	.	.	3.4	.	.
CCC(=O)N1C[C@@H](O)COC[C@@H]2O[C@H](CC(=O)NC)CC[C@H]21	-3.7	.	.	-1.5	-4.9	.
O=C(CC1SC(=O)N(c2ccccc2)C1=O)Nc1cccc2ccccc12 (stereo unspecified)	2.6	3.4	-0.4	9.0	-1.7	0.0
C[C@H]1CN([C@@H](C)CO)C(=O)c2cc(NC(=O)NC3CCCCC3)ccc2O[C@@H]1CN(C)CC1CCCCC1	1.5	.	.	-2.0	3.8	.
CCC(=O)N1[C@H](CO)[C@H]2c3ccccc3N(C(=O)c3cnccn3)C[C@H]21	1.4	.	.	11.6	0.0	.
CCOc1ccccc1C1N=C(c2ccc(OC)cc2)CC(c2ccccc2O)N1 (stereo unspecified)	.	96.2*	-12.8	0.0	6.7	1.2
Cc1ccc(S(=O)(=O)N2CCOCC2)cc1NC(=O)CN1CCN(c2ccc(O)cc2)CC1	1.2	96.8*	12.0	?	0.4	-0.4
C=CC[C@H]1C=C[C@@H](C(C(=O)OC)C(=O)OC)CN1C(C)=O	-0.6	.	-3.4	7.1	57.3*	0.0
Cc1cccc(-n2c(CNC(=O)c3ccc(S(=O)(=O)N4CCCCC4)cc3)n[nH]c2=S)c1	.	20.7	11.0	6.0	-17.7	-2.2
CC1(C)CC(=O)C2=C(C1)OC(N)=C(C#N)C2c1cccs1 (stereo unspecified)	.	95.7*	-23.7	2.7	-2.1	1.5
COc1ccc2cnnc(SCC(=O)Nc3ccc(C(=O)O)cc3)c2c1OC	6.7	98.8*	-7.5	.	-1.7	3.9
CCCNC(=O)[C@H]1[C@H](CO)[C@H]2Cn3c(ccc(/C=C/c4ccccc4)c3=O)[C@@H]1N2C(C)=O	0.6	.	.	71.5*	-7.2	.
C=CCn1c(CCNC(=O)c2ccc(Cl)c(Cl)c2)nnc1SCCOc1ccc(OC)cc1	-3.3	-0.4	25.8*	1.5	4.2	10.3
CCCN1C[C@@H](C)[C@@H](OC)CN(C)C(=O)c2cc(NC(=O)c3cnccn3)ccc2OC[C@@H]1C	-1.1	.	.	-0.7	-3.8	.
CCOC(=O)/C=C/c1ccc2c(c1)S(=O)(=O)N(c1cccc(OC)c1)[C@H]2CC(=O)OCC	1.8	-10.8	28.5*	5.5	-3.1	4.6
O=C(c1cccc(C(F)(F)F)c1)C1CCCN(C(=O)c2cc(C3CC3)[nH]n2)C1 (stereo unspecified)	-3.0	86.1*	12.9	-6.5	-1.8	12.0
CCN(CC)c1ccc(NC(=O)c2c(C)noc2C)cc1	0.4	98.3*	15.8	-12.0	-0.3	-6.8
CCN(CC)c1ccc(NC(=O)CN2CCN(CC(=O)Nc3ccc(F)cc3)CC2)cc1	-0.2	98.5*	6.6	.	8.2	8.6
COc1ccc(N2CCN(S(=O)(=O)c3cccc4cccnc34)CC2)cc1	-3.7	77.9*	-11.1	-3.8	10.3	-1.3
COC(=O)N[C@@H]1C[C@H]2[C@@H]3CC[C@H]4C[C@@H](OC)CC[C@]4(C)[C@H]3CC[C@]12C	4.6	2.3	27.9*	2.3	1.2	-0.2
Cc1noc(C)c1S(=O)(=O)Nc1ccc2c(c1)C(=O)N([C@@H](C)CO)C[C@@H](C)[C@@H](CN(C)S(=O)(=O)c1ccc(F)cc1)OCCCC[C@@H](C)O2	2.6	.	.	-4.8	5.2	.
CCNC(=O)N1c2ccc(OCC)cc2C(C)=CC1(C)C	-3.7	87.6*	0.5	.	44.7	7.4
O=C1CCC(OCc2ccccc2)CCN1CC[C@@H](Sc1ccccc1)c1ccccc1 (stereo partly specified)	.	.	-5.5	6.6	.	.
C[C@H]1CN([C@@H](C)CO)C(=O)c2cc(-c3cccc(F)c3)cnc2O[C@H]1CN(C)Cc1cccnc1	1.1	.	.	-10.3	-0.1	.
SMILES	PglD DTNB	ALR H2O2 inh	NRP1-CendR mod	ERp5 inh	ARNT TACC3 PPI	PDI turbidity
CO[C@H]1CN(C)C(=O)c2cc(NC(=O)Nc3ccccc3F)ccc2OC[C@@H](C)N(C)C[C@@H]1C	-6.6	.	.	-1.6	-5.2	.
O=C(C[C@H]1CC[C@@H](NC(=O)CC2CC2)[C@H](CO)O1)NCc1ccc(Cl)cc1	1.8	.	.	-1.4	-0.5	.
COc1cccc(OCCNC(=O)Nc2cc(F)c(F)cc2Cl)c1	5.9	-11.2	25.3*	3.1	0.2	-5.9
COC(=O)C1(Cc2ccc(O)c(CC3OC3(C)C)c2)OC(=O)C(O)=C1c1ccc(O)cc1 (stereo unspecified)	-1.5	97.6*	-5.8	-2.3	-15.2	.
O=C1C[C@@H]2CCN3C(=O)CCC[C@@H]([C@H]23)[C@@H]1Cc1ccccc1	1.5	.	-7.1	-7.3	-11.6	4.8
COc1cc(Br)cc(/C=N/N(CCO)C2=NS(=O)(=O)c3ccccc32)c1OC	-5.3	-5.1	9.4	1.3	1.6	-5.4
C=CCC(=O)N1CCC(n2nccc2NC(=O)CCOc2ccccc2)CC1	-3.2	-2.4	27.8*	-0.5	.	-0.9
CC=Cc1ccc2n(c1=O)C[C@H]1[C@H](CO)[C@@H](C(=O)NCC)N(C(=O)c3cccnc3)[C@@H]21 (mixture of isomers)	-0.8	.	.	1.7	-6.0	.
CC(=O)Nc1ccc(SCc2c(C)noc2C)cc1	-4.7	99.2*	7.8	-0.5	-13.8	2.5
O=c1cc(-c2ccc(O)c(O)c2)oc2cc(O[C@@H]3O[C@H](CO)[C@@H](O)[C@H](O)[C@H]3O)cc(O)c12	-4.1	99.0*	-74.8	.	19.2	20.4
O=C(O)C1CSC(c2coc3ccccc3c2=O)N1 (stereo unspecified)	.	98.7*	-3.1	-4.8	12.1	9.0
COc1ccc2cnnc(SCC(=O)Nc3ccc(C(C)=O)cc3)c2c1OC	-13.4	73.8	-12.1	0.5	-13.8	2.2
Clc1ccc2c(c1)[C@H]1OCC[C@H]1[C@@H](c1ccco1)N2	-2.7	60.5	-17.5	3.6	0.4	.
O=C(CSc1nc2[nH]c(=O)cc(O)c2s1)Nc1ccc(Cl)c(C(F)(F)F)c1	3.2	99.1*	-20.8	-5.5	2.1	15.0
O=C(CSc1ccccc1F)Nc1ccc(N2CCOCC2)cc1	1.5	40.5	-3.6	0.4	6.5	4.0
CC(C)[C@H](NC(=O)c1ccccc1Cl)C(=O)Nc1nc(-c2ccccn2)cs1	15.5	-5.8	-10.6	-2.8	57.7*	-7.0
CCOC(=O)C(=O)NNc1ccc(Cl)cc1	.	100.3*	5.6	3.7	-5.8	-2.7
O=S(=O)(Cc1ccccc1)N(O)c1ccccc1	4.1	98.9*	6.0	-6.0	-1.7	0.0
Cc1c(NC(=O)Nc2ccc([N+](=O)[O-])cc2)c(=O)n(-c2ccccc2)n1C	-5.0	-2.4	-8.4	-5.5	-3.5	2.7
Nc1cccc(-c2nc3ccc(N)cc3s2)c1	4.2	99.0*	3.5	.	5.3	6.1
C[C@@H]1CN([C@H](C)CO)C(=O)c2cc(NC(=O)NC3CCCCC3)ccc2O[C@@H]1CN(C)Cc1ccc(Cl)c(Cl)c1	1.1	.	.	-1.9	-1.7	.
C[C@@H]1CCCCO[C@H](CN(C)CC2CCCCC2)[C@H](C)CN([C@@H](C)CO)C(=O)c2cc(NS(=O)(=O)c3cccs3)ccc2O1	3.1	.	.	4.4	-1.5	.

Screening results as filed in PubChem BioAssay.
